Measured values from PubChem BioAssay.
Active and inactive are the calls of the source.

Tests used:
[1] = compound effects on lung adenocarcinoma cell viability – A549, calcein-AM fluorescence, 48 h, basal, profiling panel (AID 1162); settings: higher = more signal
[2] = compound effects on differentiated 3T3-L1 adipocyte viability – cell-based, 3T3-L1 adipocytes, calcein-AM fluorescence, 48 h, basal, profiling panel (AID 1163); settings: 3T3-L1 adipocytes viability, higher = more signal
[3] = compound effects on hepatocellular carcinoma cell viability – HepG2, calcein-AM fluorescence, 48 h, basal, profiling panel (AID 1164); settings: higher = more signal
[4] = compound effects on multiple myeloma cell viability – MM1S, calcein-AM fluorescence, 48 h, basal, profiling panel (AID 1165); settings: higher = more signal;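 also: viability of MM1S multiple myeloma cells under basal unstimulated conditions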
[5] = calcein-AM signal in unstimulated myeloma cells – cell-based, calcein-AM fluorescence, 48 h, PK04 Diversity Set, profiling panel (AID 1166); settings: RPMI8226 myeloma viability, higher = more signal;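 also: cells grown under basal conditions without added stimulus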
[6] = JC-1 mitochondrial signal, unstimulated HepG2 cells – cell-based, JC-1 fluorescence, 24 h, 100 nL compound, profiling panel (AID 1167); settings: HepG2 mitochondrial potential, higher = more signal
[7] = JC-1 mitochondrial signal, unstimulated adipocytes – cell-based, JC-1 fluorescence, 3T3-L1 adipocytes, 24 h, 100 nL compound, profiling panel (AID 1168); settings: JC-1 mitochondrial fluorescence, higher = more signal, called active from +8 up or from −8 down
[8] = JC-1 mitochondrial signal, unstimulated myeloma cells – cell-based, JC-1 fluorescence, RPMI8226, 24 h, 100 nL compound, profiling panel (AID 1169); settings: JC-1 mitochondrial potential fluorescence, higher = more signal
[9] = JC-1 mitochondrial signal, unstimulated MM1S myeloma – cell-based, JC-1 fluorescence, 24 h, 100 nL compound, profiling panel (AID 1170); settings: MM1S mitochondrial potential, higher = more signal
[10] = resazurin metabolic signal in A549 cells – cell-based, resazurin fluorescence, 24 h, PK04 Diversity Set, profiling panel (AID 1171); settings: A549 viability, higher = more signal, called active from +8 up or from −8 down
Also: test concentration not given here.

SMILES	z-score [1]	z-score [2]	z-score [3]	z-score [4]	z-score [5]	z-score [6]	z-score [7]	z-score [8]	z-score [9]	z-score [10]
CC(=O)Nc1cc(Br)ccc1C(=O)O	0.665	0.747	0.332	-0.906	-0.178	-0.598	-0.672 (inactive)	-0.685	1.05	-0.243 (inactive)
O=C1OCCC=C[C@H]2OC34C=CCN(Cc5ccccc5)C(=O)[C@H]3N(CCCCCO)C(=O)[C@@H]4C12 (stereo not given in full)	0.412	-0.0568	0.889	1.81	0.593	0.756	0.498 (inactive)	0.231	-0.967	0.872 (inactive)
CN1C=C(C(=O)OCCS(C)(=O)=O)C(C(=O)OCCS(C)(=O)=O)=CC(CCCO)=CC1C1CC1 (stereo not given)	-0.731	0.197	1.23	0.509	0.535	0.838	0.448 (inactive)	0.326	-1.09	0.129 (inactive)
C=C(COC)C(=O)CC[C@H](OC(C)=O)c1cccc(OCCO)c1	-0.0614	1.55	-0.116	-2.94	-1.07	-0.331	0.715 (inactive)	1.18	0.471	-1.07 (inactive)
C=C[C@H](COC(C)=O)N(Cc1ccc(OC(C)=O)c(OC)c1)S(=O)(=O)c1ccc(Br)cc1	1.18	0.139	0.285	0.594	0.394	0.43	1.19 (inactive)	0.825	-0.886	0.353 (inactive)
COC(=O)[C@@]1(Cc2ccc(OC)cc2)[C@H]2c3cc(C(=O)N4CCCC4)n(Cc4cc(F)cc5c4OCOC5)c3C[C@H]2CN1C(=O)c1ccccc1	-1.67	-0.151	-0.675	-3.31	-3.81	0.912	-0.562 (inactive)	-0.753	-2.72	-1.5 (inactive)
COc1cc2c(cc1O)C(C)N(Cc1cccc(OC(F)(F)F)c1)CC2 (stereo not given)	-0.762	0.815	-1.51	-2.34	-2	0.0471	-0.793 (inactive)	0.0842	-1.24	0.849 (inactive)
COC(=O)C1=CC(CCCO)=CC(C2CC2)N(Cc2sc3ccccc3c2Cl)C=C1C(=O)OC (stereo not given)	-0.637	0.326	-0.514	-2.99	-4.06	0.00468	0.235 (inactive)	-0.915	0.00801	0.0509 (inactive)
C=CCNC(=O)[C@@H]1[C@H]2C(=O)O[C@H](c3ccccc3)[C@H](c3ccccc3)N2[C@H](c2ccc(O)cc2)[C@@]12C(=O)N(C(=O)OCCOC)c1ccccc12	0.231	2.01	0.0902	-0.549	-1.52	-0.338	0.951 (inactive)	0.104	-0.0916	0.425 (inactive)
O=C1[C@]2(CO)C=C(Br)[C@@H](C[C@@H]2c2ccccc2)[C@@]12CO2	-0.425	0.364	-0.421	-2.22	-2.68	-1.66	-0.435 (inactive)	0.278	-1.14	0.359 (inactive)
CC(C)CNC(=O)[C@@]1(c2ccc([N+](=O)[O-])cc2)CC(=O)N(CC23CC4CC(CC(C4)C2)C3)[C@@H]1c1ccc(CO)cc1I	-0.394	0.604	-3.4	-3.83	-4.32	1.47	-0.744 (inactive)	-0.948	-0.674	-2.77 (inactive)
CC(C)(C)OC(=O)CC[C@@]1(C(=O)NCCN2CCOCC2)N=C(c2ccc(OCCCO)cc2)O[C@@H]1c1ccccc1	0.694	0.571	0.564	0.586	1.26	-0.0256	0.66 (inactive)	-0.707	-0.514	-0.24 (inactive)
CN(C)CCCCCCNC(=O)[C@H]1C[C@H]2C(=O)N[C@@H](CCCCN)C(=O)N2[C@H]1c1ccc(O)cc1	-0.466	0.71	0.266	-1.05	-0.0908	0.758	-0.935 (inactive)	-0.773	0.237	0.283 (inactive)
CCOC(=O)C[C@H]1[C@H](OC(=O)c2ccc(-c3ccccc3)cc2)[C@@H](NC(=O)c2ccc3ccccc3c2)c2cc(OCCCO)ccc2N1C(=O)Cc1ccc(OC)cc1	0.0289	0.965	0.0837	-0.379	0.0182	2.96	-0.000915 (inactive)	0.462	0.189	0.24 (inactive)
COCCOC(=O)N1C(=O)[C@@]2(c3cc(C#Cc4ccc(OC)cc4)ccc31)[C@H](C(=O)N1CCN(c3ncccn3)CC1)[C@H]1C(=O)O[C@H](c3ccccc3)[C@H](c3ccccc3)N1[C@@H]2c1ccc(O)cc1	1.23	1.26	0.986	0.973	0.806	-0.013	2.2 (inactive)	0.157	0.193	1.31 (inactive)
CCCNC(=O)[C@@]1(c2ccc([N+](=O)[O-])cc2)CC(=O)N(CC23CC4CC(CC(C4)C2)C3)[C@@H]1c1ccc(CO)cc1	-1.05	-0.35	-1.67	-3.54	-3.38	-0.99	-0.141 (inactive)	-0.769	-1.05	-2.9 (inactive)

SMILES	z-score [1]	z-score [2]	z-score [3]	z-score [4]	z-score [5]	z-score [6]	z-score [7]	z-score [8]	z-score [9]	z-score [10]
CCCCCCc1nc(CCCc2cc3c(c(CCCCCC)n2)[Si](C(C)C)(C(C)C)OC3)cc2c1[Si](C(C)C)(C(C)C)OC2	-2.42	1.78	-1.47	-3.28	-4.35	0.535	0.705 (inactive)	-1.1	-0.553	1.75 (inactive)
CN1C(=O)C2C=CC(C(O)c3ccccn3)N(Nc3ccccc3)C2C1=O (stereo not given)	0.169	-0.103	-0.164	-0.309	0.497	-0.562	-0.234 (inactive)	0.184	0.0223	-0.205 (inactive)
Cc1ccc(S[C@]2(C(=O)NCC(C)C)CC(=O)N(Cc3ccccc3Cl)[C@@H]2c2ccc(CO)cc2)cc1	1.63	0.114	-0.45	-0.226	0.845	-0.595	-0.254 (inactive)	-0.492	0.767	-0.0989 (inactive)
CCOC(=O)C1=C[C@@H](C(C)C)N(S(=O)(=O)c2ccc(C)cc2)[C@H]1c1ccc(C(C)C)cc1	0.012	0.256	-0.493	-0.955	-2.18	7.47	-0.0264 (inactive)	-0.0684	-0.776	3.1 (inactive)
C=CC(COC(C)=O)NS(=O)(=O)c1ccc(Br)cc1 (stereo not given)	-0.0852	-0.13	-0.239	0.101	-0.453	-0.642	-0.869 (inactive)	0.392	0.654	-0.283 (inactive)
CC(C)N1C(=O)C[C@@](C(=O)NCc2ccccc2)(c2ccc([N+](=O)[O-])cc2)[C@H]1c1ccc(CO)cc1	-0.508	-0.749	-0.113	-0.0234	-0.0746	0.924	1.08 (inactive)	-0.744	0.301	0.0885 (inactive)
CCCN1C(=O)[C@@]2(CCC(=O)OC(C)(C)C)N=C(c3ccc(OCCCO)cc3)O[C@H]2c2ccccc21	-1.32	1.24	-2.09	-3.47	-4.43	0.6	2.43 (inactive)	-1.26	-0.421	-0.778 (inactive)
CC(C)(C)OC(=O)CC[C@@]1(C(=O)O)N=C(c2ccc(OCCCO)cc2)O[C@@H]1c1ccccc1N=[N+]=[N-]	0.188	-0.364	0.218	-0.0694	-0.385	-2.88	-1.08 (inactive)	-0.759	-1.12	0.0421 (inactive)
C=CCOC(=O)[C@H]1[C@@H]2C(=O)O[C@@H](c3ccccc3)[C@@H](c3ccccc3)N2[C@@H](c2ccc(OCCOC(=O)[C@@H]3C[C@@H]4C(=O)NCC(=O)N4[C@@H]3c3ccc(O)cc3)cc2)[C@]12C(=O)Nc1ccccc12	0.422	0.905	1.49	-0.459	0.776	-1.35	-0.577 (inactive)	-0.831	-1.12	0.677 (inactive)
CC(=O)NCCCC[C@@H]1NC(=O)[C@@H]2C[C@H](C(=O)NCCCCCCNC(=O)CS)[C@H](c3ccc(O)cc3)N2C1=O	-0.503	-0.683	0.366	0.0337	-0.66	-0.638	-0.744 (inactive)	-0.0931	-0.795	-0.363 (inactive)
CC(=O)NCCCC[C@@H]1NC(=O)[C@@H]2C[C@H](C(=O)NCCCCN(C)C)[C@H](c3ccc(O)cc3)N2C1=O	1.42	-0.582	0.374	0.213	0.93	0.709	1.05 (inactive)	-0.293	-0.504	0.854 (inactive)
CCOC(=O)C[C@H]1[C@H](OC(=O)Cc2ccc3c(c2)OCO3)[C@@H](NC(=O)c2ccc(-c3ccccc3)cc2)c2cc(OCCCO)ccc2N1C(=O)c1ccccc1	1.8	0.127	1.66	-0.262	0.0317	3.09	-0.288 (inactive)	0.965	-0.0178	0.328 (inactive)
[N-]=[N+]=Nc1ccccc1[C@H]1OC(c2ccc(OCCCO)cc2)=N[C@@]1(CCS(=O)(=O)c1ccccc1)C(=O)O	0.318	1.69	-0.0825	-1.42	0.682	-3.45	-1.65 (inactive)	0.0104	-0.0976	0.315 (inactive)
O=C(CS)NCCCCCCNC(=O)[C@@H]1C[C@@H]2C(=O)N3CCC[C@H]3C(=O)N2[C@@H]1c1ccc(O)cc1	-1.09	0.519	-0.507	0.16	0.412	-1.57	-0.124 (inactive)	0.653	0.0659	-0.331 (inactive)
COCCOC(=O)N1C(=O)[C@@]2(c3ccccc31)[C@H](C(=O)Nc1nc3ccccc3s1)[C@H]1C(=O)O[C@H](c3ccccc3)[C@H](c3ccccc3)N1[C@@H]2c1ccc(OCCO)cc1	-0.257	1.73	-1.23	-2.13	-1.62	-3.14	1.68 (inactive)	-0.806	-1.57	0.18 (inactive)
O=C/C=C/c1ccc2c(c1)OCO2	0.115	0.327	0.782	-0.251	0.658	1.4	-0.0743 (inactive)	0.365	0.386	-0.362 (inactive)
